In PubChem BioAssay AID2685 (National Center for Advancing Translational Sciences (NCATS), 2010):
About 2,100 (0.66%) of roughly 320,000 compounds were called active. Another 53% or so got no clear call; they are omitted. Calls follow the shape of the dose curve; as a rule, active = well fitted inhibition curve with a large enough effect in the signal ratio, with a control signal flat (not every such curve was filed as active); inconclusive = small, poorly fitted or top-dose-only effect, or effect the other way, or a change in a side signal; inactive = flat fitted curve, though single readings scatter; the % refers to the signal ratio. This excerpt belongs to a sample that is enriched for actives.

Experiment: qHTS Assay for Lipid Storage Modulators in Drosophila S3 Cells;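 as to cell number change: cells counted by Cell Tracker Red CMTPX staining in the red channel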; as to lipid storage change, negative = inhibition: % is scaled to controls: 0 for no effect and ±100 for the full control effect
Details: BODIPY lipid droplet fluorescence, 18-24 h, cells fed with added oleic acid; cell number change: measured here: cell count max response; series mostly up to 46.1 µM
Method in brief: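 Drosophila S3 cells got compounds at several concentrations plus oleic acid (400 uM solution). Laser-scanning cytometry with 488 nm excitation read lipid droplets at 500-530 nm and cells at 575-640 nm. Percent activity was relative to 20 uM Triacsin C.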
Potency is read from the fitted curve at half-maximal effect.

Row | Compound | Potency | cell number change [%] | lipid storage change, negative = inhibition
1 | O=C(CN(C(=O)c1csnn1)c1cccc(Cl)c1)NCCc1ccccc1 | inactive | 12.4 | –
2 | COc1ccccc1NS(=O)(=O)c1ccc2oc(SC(C)C(=O)N3CCNC3=O)nc2c1 (configuration not stated) | inactive | -7.72 | –
3 | N#Cc1ccc(-c2ccc(OCC(=O)Nc3cccnc3)cc2)cc1 | 13 µM (active) | -11.3 | –
4 | COc1cccc(CN2CCN(C3CCN(c4ccccc4C)CC3)CC2CCO)c1 (configuration not stated) | inactive | -24 | –
5 | Cc1ccccc1NC(=O)NC1(C(=O)NCCCN2CCOCC2)CCCCC1 | inactive | -17.7 | –
6 | O=C(NCC(=O)N1CCN(c2ccccc2F)CC1)c1ccc(Br)o1 | inactive | – | –
7 | COc1ccc(OC)c(N(CC(=O)Nc2ccc(NC(C)=O)cc2)S(C)(=O)=O)c1 | inactive | 18.4 | –
8 | CN1CCN(c2ccccc2NC(=O)c2ccc(-c3ccc(Cl)c(Cl)c3)o2)CC1 | inactive | – | –
9 | COc1ccc(C(=O)COC(=O)C(CCSC)NC(=O)COc2ccccc2)cc1 (configuration not stated) | inactive | -12.5 | –
10 | CCc1nn(CCCC(=O)NCc2ccco2)c(=O)c2cc3occc3n12 | inactive | -6.49 | –
11 | Cc1cccc(C(CC(=O)N2CCCCC2)c2ccccc2)c1O (configuration not stated) | inactive | -18.8 | –
12 | Cc1cccc(OC2CCN(Cc3c(C(=O)N4CCCC4)nc4ccccn34)CC2)c1 | inactive | 17.9 | –
13 | COc1cn(-c2ccccc2)nc1C(=O)Nc1ccccc1 | 0.92 µM (active) | 5.86 | –
14 | Cc1cc(C)cc(NC(=O)Cc2ccc(-n3cccc3)cc2)c1 | inactive | -7.37 | –
15 | CCCCc1ccc(NC(=O)CSc2nc(=O)n(CCCN3CCOCC3)c3c2CCC3)cc1 | inactive | 12.5 | –
16 | Cc1cccc(NC(=O)C2CCN(S(=O)(=O)c3cccs3)CC2)n1 | inactive | – | –
17 | Cc1cc(C)c(C#N)c(Nc2ccc(F)cc2)n1 | inactive | -10.5 | –
18 | COc1cc2[nH]c(=O)n(Cc3ccc(C(=O)NCC4CCCO4)cc3)c(=O)c2cc1OC (configuration not stated) | inactive | 12.5 | –
19 | COC(=O)CCCC1=CC2=CC(=O)C(C)(OC(=O)c3cccs3)C(=O)C2=CN1c1ccc(OC)cc1 (configuration not stated) | inactive | – | –
20 | Cc1sc(NC(=O)/C=C/c2ccco2)c(C(=O)O)c1C | inactive | 4.19 | –
21 | COc1ccc(NC(=O)C2CCN(S(=O)(=O)c3ccc4c(c3)NC(=O)C(C)S4)CC2)cc1 (configuration not stated) | inactive | 2.12 | –
22 | CSc1nsc(SCC(=O)Nc2ccc(OC(C)=O)cc2)n1 | – | -8.58 | 1.8% [at 9.22 µM] (inactive)
23 | CCOc1ccc(-n2ccc(=O)c(C(=O)Nc3ccc(S(=O)(=O)Nc4nccs4)cc3)n2)cc1 | inactive | -6.87 | –
24 | Cn1nnnc1SCC(=O)Nc1ccccn1 | 5.8 µM (active) | -3.74 | –
25 | Cc1cc(NC(=O)CSc2ncnc3sc(C)c(C)c23)no1 | inactive | – | –
26 | COc1ccc(CCNS(=O)(=O)c2ccc(Cl)cc2)cc1OC | 1.64 µM (active) | -15.3 | –
